# Test results reported in PubChem BioAssay.
# Records with an inconclusive call do not appear. Active and inactive are the calls of the source.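 The calls were made as follows, unless noted: active = inhibition above the screen-wide mean plus 3 SD, about 51%; inactive = the rest.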
# Columns and labels:
# [1] = yeast TOR pathway RPL19A-GFP modulators, primary screen, cell-based, S. cerevisiae, multiplex flow cytometry (AID 1862; in the data active = percent of DMSO control GFP below about 86%;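 also: lower values mimic rapamycin by blocking the RPL19A rise seen in DMSO cells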); conditions: S. cerevisiae RPL19A-GFP strain, flow cytometry fluorescence, 3 h; at 10 µM; stronger effect = lower value
# [2] = modulators of MEP2-GFP levels in yeast, primary screen, S. cerevisiae, multiplex flow cytometry (AID 1867;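 active = GFP response, as percent of the DMSO control, above the screen-wide mean plus 3 SD, about 139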;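 also: median GFP channel fluorescence of barcode-gated MEP2-GFP cells measured by flow cytometry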); conditions: S. cerevisiae MEP2-GFP strain, 3 h, at 10 µM, stronger effect = higher value, 100% means same as DMSO wells
# [3] = modulators of CIT2-GFP expression in yeast, primary screen, S. cerevisiae, GFP fusion, multiplex flow cytometry (AID 1870;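 active = percent response above a set limit, the screen-wide mean plus 3 SD, cut at about 130% in these data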;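 also: barcoded CIT2-GFP strain pooled with four other GFP strains with rapamycin as positive control; median GFP fluorescence per well over plate mean of DMSO wells so 100% = DMSO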); conditions: 3 h, at 10 µM, stronger effect = higher value
# [4] = modulators of LAP4-GFP expression in yeast, primary screen, S. cerevisiae, multiplex flow cytometry (AID 1873;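 active = GFP signal, as percent of the solvent control, above the screen mean plus 3 SD, about 149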); conditions: 3 h, at 10 µM, stronger effect = higher value
# [5] = modulators of AGP1-GFP expression in yeast TOR pathway, primary screen, cell-based, multiplex flow cytometry, S. cerevisiae (AID 1887;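 active = GFP signal above the screen-wide mean plus 3 SD, that is over about 124.5% of the solvent control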;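 also: AGP1-GFP fusion strain of S. cerevisiae within a five-strain barcoded multiplex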); conditions: 3 h, at 10 µM, stronger effect = higher value
# [6] = inhibitors of CD8+ T cell-vesicle binding, pilot screen, LFA-1/ICAM-1 modulator project, MLPCN validation set, flow cytometry (AID 2523;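 active = response below a set limit, under 55% cells CD8-positive and vesicle-bound, and CD8 cells' 90th-percentile brightness under 279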;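 as to vesicle binding response: mean PE anti-B7-1 fluorescence of CD8+ cells relative to row control; 100% = QL9-loaded vesicles with DMSO vehicle in the same plate row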); conditions: 2C mouse CD8+ T cells, at 7 µM, stronger effect = lower value; double positive events: measured here: CD8+/vesicle+ event percentage
# [7] = biological target: Integrin beta-1 (Homo sapiens) + Integrin alpha-4 (Homo sapiens) (UniProt P13612+P05556); assay: inhibition of HUTS-21 binding to VLA-4, pilot screen, VLA-4 allosteric modulator project, U937 cells, HUTS-21 mAb, flow cytometry, validation set (AID 2674;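 active = inhibition above 50%, about 3 SD of the validation set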;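 also: antibody binding induced by the VLA-4 ligand LDV present at three times its Kd; 0% = LDV ligand with antibody and no compound and 100% = antibody without LDV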); conditions: HUTS-21 LIBS mAb binding, at 6.7 µM, stronger effect = higher value, binding induced by LDV ligand
# [8] = superoxide lowering in aged yeast cells, pilot screen, validation compound set (AID 2706;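 active = superoxide response below 65% of plate, a cut near 3 SD across the whole screen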;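 also: yeast exposed to compound for one week at 30 degrees C before staining; 100% = mean of all compound wells on the same plate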); conditions: S. cerevisiae aging, superoxide DHE fluorescence; at 10 µM; stronger effect = lower value
# [9] = biological target: Beta-adrenergic receptor kinase 1 (Homo sapiens) (UniProt P25098); assay: GRK2 binders displacing RNA aptamer, biochemical, validation, human GRK2, bead flow cytometry (AID 488806;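 active = aptamer binding inhibition above 30%, about 3 SD of noise from non-fluorescent compounds; inactive = inhibition at or below 30%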); conditions: bead-bound GRK2, FAM-aptamer displacement, at 10 µM, stronger effect = higher value
# [10] = biological target: Beta-2 adrenergic receptor (Homo sapiens) (UniProt P07550); assay: beta2AR agonists driving receptor internalization, pilot screen, cell-based, FAP fluorogen, flow cytometry, validation set (AID 504459;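 active = percent response above 42, roughly 3 SD of non-fluorescent test compounds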;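 also: agonist-driven loss of surface beta2AR via internalization measured by FAP dye flow cytometry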); conditions: Am2.2-beta2AR cells, FAP surface receptor flow cytometry; at 10 µM; stronger effect = higher value
# [11] = biological target: AP-2 complex subunit beta (Homo sapiens) (UniProt P63010); assay: inhibitors of arrestin peptide binding to AP2, pilot screen, biochemical, validation set, GST-AP2 beads, flow cytometry (AID 504541;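 active = inhibition above 54%, about 3 SD of non-fluorescent compounds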;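 also: AP2 carries R879A mutation and is captured from E. coli lysate; bead-bound FITC arrestin peptide fluorescence measuring arrestin peptide binding to AP2; 0% = DMSO wells and 100% = excess unlabeled arrestin peptide control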); conditions: FITC arrestin peptide, at 10 µM, stronger effect = higher value, AP2 beta2 appendage fragment, R879A mutant
# [12] = yeast V-ATPase proton transport modulators, S. cerevisiae, pHLuorin, HTS validation (AID 504600; in the data active = response above about 15%;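 also: plate controls were DMSO for no effect and reference compound for full effect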); conditions: S. cerevisiae pHLuorin cytosolic pH, at 10 µM, stronger effect = higher value
# [13] = system: anti-desmoglein-3 scFv antibody binding to human DSG3; assay: inhibitors of anti-DSG3 scFv binding to DSG3, pilot screen, biochemical, validation compound set, bead-based, flow cytometry (AID 588368;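 active = binding below the plate cutoff, the plate median minus 3 SD, with a reading above zero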;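 also: signal is the median channel fluorescence of bead-bound GFP antibody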); conditions: Protein G beads, DSG3-Fc, scFv-GFP binding, at 10 µM, stronger effect = lower value
# [14] = inhibitors of fungal efflux pumps CDR1, CDR2, MDR1, pilot screen, validation compound set, multiplex, phenotypic (AID 588506;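 active = efflux inhibition above 0.42, the validation set average plus 4 SD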;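 also: Nile Red retained in cells so higher fluorescence means more efflux inhibition; 0 = negative control wells and 1 = enniatin B 25 µM full block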); conditions: S. cerevisiae pump-expressing triplex, Nile Red efflux flow cytometry; at 10 µM; stronger effect = higher value; the pumps come from Candida albicans
# [15] = biological target: ATP-binding cassette sub-family B member 6 (Homo sapiens) (UniProt Q9NP58); assay: ABCB6 transporter inhibitors, pilot screen, K562-ABCB6 cells, flow cytometry, validation set (AID 588550); conditions: K562-ABCB6 porphyrin accumulation, 1 h, at 10 µM, stronger effect = higher value;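 also: 0% = DMSO wells and 100% = benzethonium chloride 70 µM positive control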
# [16] = promoters of myeloid differentiation in arrested cells, primary screen, cell-based, GFP/MAC1 double positive, flow cytometry, validation set (AID 588685;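 active = differentiation response of at least 50%, scaled between solvent and reference control, from cells with both markers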;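 also: compound exposure lasts four days before antibody staining and flow analysis; 0% = DMSO wells and 100% = 5 µM fulvestrant positive control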); conditions: ER-HoxA9 marrow cells, stronger effect = higher value, normalized: vehicle 0, fulvestrant 100
# Sequence of Integrin beta-1 (Homo sapiens) + Integrin alpha-4 (Homo sapiens) (P05556 whole entry, looked up): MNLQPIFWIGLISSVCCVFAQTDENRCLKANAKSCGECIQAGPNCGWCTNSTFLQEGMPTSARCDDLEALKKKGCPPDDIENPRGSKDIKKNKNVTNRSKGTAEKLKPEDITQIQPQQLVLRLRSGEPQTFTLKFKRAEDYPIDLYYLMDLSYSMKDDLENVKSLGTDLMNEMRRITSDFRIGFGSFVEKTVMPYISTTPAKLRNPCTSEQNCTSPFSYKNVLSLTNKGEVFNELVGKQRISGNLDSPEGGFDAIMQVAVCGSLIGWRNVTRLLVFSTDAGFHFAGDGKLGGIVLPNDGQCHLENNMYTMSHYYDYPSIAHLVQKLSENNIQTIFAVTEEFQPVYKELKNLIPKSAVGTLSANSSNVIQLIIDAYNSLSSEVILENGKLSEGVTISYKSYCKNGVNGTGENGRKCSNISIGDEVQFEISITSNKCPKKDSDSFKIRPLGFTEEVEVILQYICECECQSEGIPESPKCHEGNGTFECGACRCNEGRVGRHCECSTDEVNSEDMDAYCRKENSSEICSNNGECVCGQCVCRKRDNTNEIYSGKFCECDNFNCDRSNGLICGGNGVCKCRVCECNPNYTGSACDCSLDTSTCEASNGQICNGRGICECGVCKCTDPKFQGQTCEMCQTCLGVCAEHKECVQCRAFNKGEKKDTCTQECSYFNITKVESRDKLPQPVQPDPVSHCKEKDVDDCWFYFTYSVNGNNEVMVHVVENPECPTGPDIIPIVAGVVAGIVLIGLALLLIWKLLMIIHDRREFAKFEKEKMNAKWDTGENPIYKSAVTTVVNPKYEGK
# Sequence of Integrin beta-1 (Homo sapiens) + Integrin alpha-4 (Homo sapiens) (P13612 whole entry, looked up): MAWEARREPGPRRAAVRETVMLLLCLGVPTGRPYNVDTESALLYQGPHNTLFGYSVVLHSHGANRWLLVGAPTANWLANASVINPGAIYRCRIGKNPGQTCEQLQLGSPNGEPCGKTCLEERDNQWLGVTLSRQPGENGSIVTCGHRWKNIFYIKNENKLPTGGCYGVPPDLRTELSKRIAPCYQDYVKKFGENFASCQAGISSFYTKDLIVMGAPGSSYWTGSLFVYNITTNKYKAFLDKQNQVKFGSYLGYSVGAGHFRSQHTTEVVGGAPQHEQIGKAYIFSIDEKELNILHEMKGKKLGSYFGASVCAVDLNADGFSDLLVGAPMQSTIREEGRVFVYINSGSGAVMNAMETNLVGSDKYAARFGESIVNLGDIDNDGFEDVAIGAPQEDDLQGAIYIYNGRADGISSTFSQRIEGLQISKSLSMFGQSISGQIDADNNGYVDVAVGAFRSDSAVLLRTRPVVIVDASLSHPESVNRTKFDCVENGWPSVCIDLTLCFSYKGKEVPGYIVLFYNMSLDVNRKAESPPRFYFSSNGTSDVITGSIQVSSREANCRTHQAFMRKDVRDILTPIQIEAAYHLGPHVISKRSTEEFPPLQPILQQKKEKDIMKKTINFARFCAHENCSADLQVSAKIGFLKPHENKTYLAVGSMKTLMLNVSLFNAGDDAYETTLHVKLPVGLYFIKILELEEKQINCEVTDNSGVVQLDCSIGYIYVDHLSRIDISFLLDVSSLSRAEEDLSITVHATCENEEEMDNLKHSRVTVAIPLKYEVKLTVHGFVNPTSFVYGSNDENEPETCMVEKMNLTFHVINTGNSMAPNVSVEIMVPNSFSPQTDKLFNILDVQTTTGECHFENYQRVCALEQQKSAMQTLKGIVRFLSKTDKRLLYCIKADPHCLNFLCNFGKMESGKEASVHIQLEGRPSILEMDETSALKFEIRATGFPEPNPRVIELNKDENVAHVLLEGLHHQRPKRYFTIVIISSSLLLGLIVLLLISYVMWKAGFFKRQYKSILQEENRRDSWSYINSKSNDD
# Sequence of Beta-2 adrenergic receptor (Homo sapiens) (P07550 whole entry, looked up): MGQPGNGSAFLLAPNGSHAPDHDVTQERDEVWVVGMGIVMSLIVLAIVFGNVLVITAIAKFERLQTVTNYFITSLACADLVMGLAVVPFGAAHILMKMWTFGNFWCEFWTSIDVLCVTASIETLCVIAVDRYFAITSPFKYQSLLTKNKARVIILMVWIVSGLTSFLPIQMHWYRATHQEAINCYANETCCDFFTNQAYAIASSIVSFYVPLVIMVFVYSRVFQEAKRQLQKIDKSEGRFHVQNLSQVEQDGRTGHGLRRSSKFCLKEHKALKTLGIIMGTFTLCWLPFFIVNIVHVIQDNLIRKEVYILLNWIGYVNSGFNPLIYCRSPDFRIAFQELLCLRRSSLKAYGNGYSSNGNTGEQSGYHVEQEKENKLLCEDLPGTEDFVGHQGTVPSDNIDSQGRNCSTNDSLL
# Sequence of Beta-adrenergic receptor kinase 1 (Homo sapiens) (P25098 whole entry, looked up): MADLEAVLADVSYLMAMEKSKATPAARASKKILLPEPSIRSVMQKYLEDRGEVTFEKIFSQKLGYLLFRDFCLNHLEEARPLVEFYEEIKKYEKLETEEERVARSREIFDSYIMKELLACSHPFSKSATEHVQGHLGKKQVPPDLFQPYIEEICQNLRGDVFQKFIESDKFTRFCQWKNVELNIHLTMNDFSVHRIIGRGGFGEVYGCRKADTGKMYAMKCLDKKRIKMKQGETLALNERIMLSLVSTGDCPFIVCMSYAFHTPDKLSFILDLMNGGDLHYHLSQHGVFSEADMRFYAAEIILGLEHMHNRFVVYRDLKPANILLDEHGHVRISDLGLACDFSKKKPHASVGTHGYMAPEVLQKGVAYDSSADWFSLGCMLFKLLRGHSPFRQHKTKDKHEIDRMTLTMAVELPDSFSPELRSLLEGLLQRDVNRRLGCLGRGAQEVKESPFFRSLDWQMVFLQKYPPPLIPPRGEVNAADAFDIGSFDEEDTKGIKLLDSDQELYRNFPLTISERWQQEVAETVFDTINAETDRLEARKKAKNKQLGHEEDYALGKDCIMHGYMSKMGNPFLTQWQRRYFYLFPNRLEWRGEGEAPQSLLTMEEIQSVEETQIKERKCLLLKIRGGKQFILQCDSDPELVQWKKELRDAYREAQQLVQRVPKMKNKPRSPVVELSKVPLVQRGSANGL
# Sequence of ATP-binding cassette sub-family B member 6 (Homo sapiens) (Q9NP58 whole entry, looked up): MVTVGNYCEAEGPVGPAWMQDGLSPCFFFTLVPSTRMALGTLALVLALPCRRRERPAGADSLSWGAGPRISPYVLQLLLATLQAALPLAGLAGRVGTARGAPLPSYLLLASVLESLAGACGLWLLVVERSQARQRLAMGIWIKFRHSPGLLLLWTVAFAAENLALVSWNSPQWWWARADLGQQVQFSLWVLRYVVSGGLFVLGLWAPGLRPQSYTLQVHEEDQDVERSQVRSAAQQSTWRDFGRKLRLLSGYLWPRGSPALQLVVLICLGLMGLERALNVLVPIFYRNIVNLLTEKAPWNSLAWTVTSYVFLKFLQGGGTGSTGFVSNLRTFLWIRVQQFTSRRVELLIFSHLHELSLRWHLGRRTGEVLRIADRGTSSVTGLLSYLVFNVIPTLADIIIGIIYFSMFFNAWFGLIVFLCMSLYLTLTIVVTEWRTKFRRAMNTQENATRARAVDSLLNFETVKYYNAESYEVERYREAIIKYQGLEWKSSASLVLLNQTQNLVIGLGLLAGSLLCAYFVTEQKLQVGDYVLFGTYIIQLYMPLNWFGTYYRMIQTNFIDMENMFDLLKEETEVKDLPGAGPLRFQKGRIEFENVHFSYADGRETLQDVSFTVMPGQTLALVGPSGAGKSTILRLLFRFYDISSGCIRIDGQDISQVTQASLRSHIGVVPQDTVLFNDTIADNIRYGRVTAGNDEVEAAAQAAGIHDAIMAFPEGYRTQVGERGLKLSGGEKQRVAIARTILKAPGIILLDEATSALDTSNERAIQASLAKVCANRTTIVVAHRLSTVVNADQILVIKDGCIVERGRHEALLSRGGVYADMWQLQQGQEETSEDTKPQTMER
# Sequence of AP-2 complex subunit beta (Homo sapiens) (P63010 whole entry, looked up, the tested form may be a part, one chain of several): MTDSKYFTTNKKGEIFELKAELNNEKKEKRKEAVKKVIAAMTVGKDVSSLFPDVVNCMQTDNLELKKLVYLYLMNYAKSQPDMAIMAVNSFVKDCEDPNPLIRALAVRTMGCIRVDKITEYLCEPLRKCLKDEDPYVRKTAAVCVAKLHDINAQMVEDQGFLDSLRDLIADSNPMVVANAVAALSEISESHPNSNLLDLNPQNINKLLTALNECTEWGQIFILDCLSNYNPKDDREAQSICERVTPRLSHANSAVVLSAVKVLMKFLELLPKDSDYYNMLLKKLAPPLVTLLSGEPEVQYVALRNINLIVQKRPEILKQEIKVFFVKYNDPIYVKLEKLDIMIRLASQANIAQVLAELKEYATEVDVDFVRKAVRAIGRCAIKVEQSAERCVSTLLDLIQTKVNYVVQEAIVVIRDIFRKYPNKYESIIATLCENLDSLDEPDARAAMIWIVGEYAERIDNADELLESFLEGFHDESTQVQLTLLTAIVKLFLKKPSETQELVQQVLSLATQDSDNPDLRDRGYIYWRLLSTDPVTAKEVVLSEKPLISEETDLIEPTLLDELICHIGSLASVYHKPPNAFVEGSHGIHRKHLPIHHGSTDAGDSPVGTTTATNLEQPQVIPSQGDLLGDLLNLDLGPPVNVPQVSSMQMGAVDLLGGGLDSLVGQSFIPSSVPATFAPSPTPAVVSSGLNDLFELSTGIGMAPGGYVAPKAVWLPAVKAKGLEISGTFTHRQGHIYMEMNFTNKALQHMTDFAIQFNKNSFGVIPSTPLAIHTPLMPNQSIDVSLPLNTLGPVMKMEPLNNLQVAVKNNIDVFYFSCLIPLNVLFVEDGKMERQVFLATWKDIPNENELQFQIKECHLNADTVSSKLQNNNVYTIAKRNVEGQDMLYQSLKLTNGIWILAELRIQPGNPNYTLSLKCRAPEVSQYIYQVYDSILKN
Structure (SMILES),percent of DMSO control GFP [1],GFP response vs DMSO [2],percent response of DMSO control [3],GFP response vs DMSO [4],"GFP response, % of DMSO [5]",double positive events [6] [%],vesicle binding response [6],inhibition [7],superoxide response (% of plate) [8],aptamer binding inhibition [9],response [10],inhibition [11],response [12],binding (% of control) [13],efflux inhibition (fraction of control) [14],inhibition [15],differentiation response [16]
Cc1ccc(S(=O)(=O)NC(C(=O)Oc2cc3oc(=O)cc(C)c3cc2Cl)C(C)C)cc1 (stereo not drawn),102% (inactive),102% (inactive),97.7% (inactive),103% (inactive),111% (inactive),62.7,264% (inactive),3.99% (inactive),98.7% (inactive),3% (inactive),-20.1% (inactive),-3.53% (inactive),1.33% (inactive),98.7% (inactive),0.21 (inactive),7% (inactive),-0.06% (inactive)
CCN(CCCCCN(C)C)Cc1cc2ccccc2o1,101% (inactive),101% (inactive),94.8% (inactive),112% (inactive),106% (inactive),64.4,206% (inactive),-0.43% (inactive),79.9% (inactive),-1% (inactive),-3.86% (inactive),-2.46% (inactive),0.31% (inactive),102% (inactive),-0.06 (inactive),10% (inactive),5.6% (inactive)
CN(C)c1ccc(C(CN)c2c[nH]c3ccccc23)cc1 (stereo not drawn),106% (inactive),109% (inactive),104% (inactive),108% (inactive),107% (inactive),61.4,112% (inactive),9.63% (inactive),99.4% (inactive),-10% (inactive),4.69% (inactive),33.6% (inactive),-9.67% (inactive),102% (inactive),0.09 (inactive),-9% (inactive),-16.3% (inactive)
C/C(CCc1oc2ccc(Cl)cc2c1-c1ccc(C)o1)=N\O,101% (inactive),103% (inactive),103% (inactive),125% (inactive),102% (inactive),63.1,157% (inactive),-16.4% (inactive),107% (inactive),0% (inactive),-13% (inactive),4.9% (inactive),6.85% (inactive),111% (inactive),0 (inactive),-3% (inactive),9.79% (inactive)
O=C(N1CCCCC1)C1(c2ccccc2)CCOCC1,99.3% (inactive),103% (inactive),92% (inactive),129% (inactive),103% (inactive),57.5,213% (inactive),-3.16% (inactive),92.5% (inactive),1% (inactive),-7.86% (inactive),7.05% (inactive),0.45% (inactive),104% (inactive),-0.17 (inactive),5% (inactive),-24.8% (inactive)
O=Cc1ccc(O)c(O)c1,106% (inactive),99.7% (inactive),107% (inactive),98% (inactive),108% (inactive),65.7,145% (inactive),8.29% (inactive),99.7% (inactive),6% (inactive),0.09% (inactive),6.09% (inactive),-5.24% (inactive),105% (inactive),-0.11 (inactive),21% (inactive),-4.57% (inactive)
CCc1oc2ccccc2c1C(=O)c1cc(Br)c(O)c(Br)c1,92.2% (inactive),117% (inactive),106% (inactive),78.1% (inactive),91% (inactive),65.3,165% (inactive),7.43% (inactive),118% (inactive),4% (inactive),2.6% (inactive),-0.81% (inactive),15.2% (active),102% (inactive),0.01 (inactive),12% (inactive),9.83% (inactive)
CC(=O)OC1c2c(ccc3ccc(=O)oc23)OC(C)(C)C1OC(=O)CC(C)C (stereo not drawn),103% (inactive),99.3% (inactive),104% (inactive),98% (inactive),94.2% (inactive),64.2,1500% (inactive),19.3% (inactive),90.3% (inactive),3% (inactive),-25.3% (inactive),1.97% (inactive),-1.96% (inactive),100% (inactive),0.24 (inactive),15% (inactive),-3.67% (inactive)
N/C(=N\OC(=O)CCCOc1ccc(Cl)cc1Cl)c1ccccn1,103% (inactive),110% (inactive),93.9% (inactive),107% (inactive),86.8% (inactive),59.3,11.6% (inactive),9.71% (inactive),106% (inactive),0% (inactive),2.49% (inactive),-27.4% (inactive),-2.42% (inactive),105% (inactive),-0.12 (inactive),7% (inactive),-5.68% (inactive)
